Data reported in ChEMBL document CHEMBL3988442, “University of Dundee, Small-Polar-MMV Screening Library” (2021).
Out of some 48,000 compounds screened, about 13,000 (27%) showed an effect of 50% or more. The list shows a part of the results.

System: Wolbachia pipientis
Assay: Anti-Wolbachia Cell-Based Screen
Assay type: functional
Parameters: scale not given: in the data most compounds retested in dose-response had high values
Conditions: 5 µM

SMILES | Percent Effect [%]
Cc1ccccc1C1CCN(CCn2cc(-c3cccc(O)c3)nn2)C1 (stereo not drawn) | -0.06043
CC(NCc1cccn1C)c1noc(-c2ccc(Cl)cc2)n1 (stereo not drawn) | -2.056
O=C(Nc1ccc(-c2ccco2)cc1)C1CCCN(Cc2ccon2)C1 (stereo not drawn) | 13.81
COc1ccc(CC(=O)N2CC[C@@H]3[C@H](CC2)N(C)CCS3(=O)=O)cc1.O=C(O)C(F)(F)F | 16.94
CCOC(=O)N1CCN(C(=O)C2CC(=O)N(c3ccccc3Br)C2)CC1 (stereo not drawn) | 18.95
O=C(O)C1CCCCN1C(=O)c1cccc(C(F)(F)F)c1 (stereo not drawn) | 1.382
COc1cc2c(cc1CN1C[C@@H](CN3CCOCC3)[C@@H](CO)C1)CCC2 | 3.11
COc1cc2ncn(Cc3ncc[nH]3)c(=O)c2cc1OC | 88.22
OCCNC1CSCCc2ccccc21 (stereo not drawn) | -7.147
COC(=O)N1CCC(NC(=O)Cn2cc(C)c3ccccc32)CC1 | -17.34
CS(=O)(=O)c1ccc2c(c1)N(C(=O)Cc1cccc(F)c1)CCC2 | 1.079
Cc1nc[nH]c1C(=O)N1CCCC2(CN(C)C(=O)O2)C1 (stereo not drawn) | -29.59
O=C(O)c1ccccc1-c1ccc(CN2CCC(CO)CC2)cn1 | 112.1
COC(=O)c1sccc1S(=O)(=O)N1CCC(Oc2ncccc2Cl)CC1 | 25.07
CCOCCN1Cc2ncn(C)c2C(COCC2CCOCC2)C1.O=C(O)C(F)(F)F.O=C(O)C(F)(F)F (stereo not drawn) | -3.886
COCCCN1CCCN(C(C)C(=O)Nc2cccc(I)c2)CC1 (stereo not drawn) | 23.62
Cc1cc(C)n(CC(=O)N2CCC(c3nc(C)no3)CC2)n1 | -3.198
CCc1ccsc1C(=O)NC(Cc1ccccc1)C(N)=O (stereo not drawn) | 1.098
COC(=O)CCN(C)C(=O)c1ccc(-c2cscn2)cc1 | -8.458
O=S(=O)(C1CC1)N1CCc2ncnc(-c3ccc(F)cc3)c2CC1 | 10.52
Cn1ncc2c(=O)[nH]c(N3CCCC3c3cccs3)nc21 (stereo not drawn) | 2.416
NCc1cnn(-c2ccccc2C(=O)NCCCn2ccnc2)c1 | -6.38
COc1ccccc1OC1(C(=O)O)CCN(c2nccnc2OC)CC1 | -49.7
O=S(=O)(C1CC1)N1CCC(Cn2cccn2)CC1 | 1.748
CN(CC(N)=O)C(=O)c1cnc(-c2ccc(Cl)s2)s1 | 2.419
Cn1cc(C(=O)NCC2CCN(C(=O)NC3CCCCC3)CC2)cn1 | 90.75

SMILES | Percent Effect [%]
CS(=O)(=O)CCC(=O)N(Cc1c(F)cccc1F)C1CCCC1 | -8.645
O=C(NCCOc1ccc2c(c1)CCC2)N1CCS(=O)(=O)CC1 | 35.32
CN(C)S(=O)(=O)c1cccc(CNc2cc(CO)ccc2Cl)c1 | -35.79
Fc1ccc(CCN2CCC(c3nnc(-c4cccnc4)o3)CC2)cc1 | -17.22
CCc1nc(C2CCCN(C(=O)CN(C)S(C)(=O)=O)C2)no1 (stereo not drawn) | 1.006
CCc1nnc2n1CCN(CCC(=O)Nc1sccc1C#N)C2 | 88.78
COCC1CC2(CCN(C(=O)c3ccc(F)c(Cl)c3)CC2)CO1 (stereo not drawn) | -3.157
O=C(CCn1nc(C(=O)Nc2ccccc2)ccc1=O)Nc1nccs1 | 112.6
Cn1cccc1CN1CCC2(CCCN(C(=O)c3cccnc3)C2)CC1.O=C(O)C(F)(F)F.O=C(O)C(F)(F)F | 3.692
CCCN1CCN(Cc2cn(CCC(N)=O)c3ccccc23)CC1 | 5.612
O=C(O)C(F)(F)F.O=C(c1ncccn1)N1C[C@H]2CCC[C@@]2(COCc2ccncc2)C1 | 6.096
O=C(NC1CC1)[C@H]1CN(Cc2ccc3c(c2)OCO3)C[C@H]2OCC[C@@H]12.O=C(O)C(F)(F)F | -14.17
Cc1nnc2n1CCN(C(=O)c1cn(-c3ccccc3Cl)nn1)C2 | -0.6863
CCS(=O)(=O)CCNC(=O)NCc1ccccc1-n1cccn1 | -14.43
CCC(=O)N1CCN(CCn2cccn2)c2ncccc2C1.O=C(O)C(F)(F)F | 88.49
Cc1nn(C)cc1CN1C[C@@H]2CC[C@H](C1)N(Cc1c(C)noc1C)C2=O | -0.3171
Cc1cccc(C2(CNC(=O)CCN3C(=O)CCC3=O)CCCC2)c1 | 3.863
Cc1nc[nH]c1-c1nccn1-c1cccc(CN2CCCC2)c1 | 12.04
CNC(=O)[C@@H](C1CC1)N1CCC[C@H]1C(=O)NCC(C)C.Cl | 5.18
Cc1ccc(CC(=O)N2CCCC(c3nc(C)cs3)C2)cn1 (stereo not drawn) | -6.398
CS(=O)(=O)CCCN(CCc1cccc(F)c1)C1CC1 | 89.73
CN(C)S(=O)(=O)N1CC[C@H]2OCC[C@@]2(COc2cccnc2)C1.O=C(O)C(F)(F)F | 7.883
O=C(NCCN1CCCCCC1=O)NCc1ccc(Cl)s1 | -3.851
Cn1c(CN2CCOC(Cn3cncn3)C2)nc2ccccc21 (stereo not drawn) | -24
CN(CCOc1cccc(S(C)(=O)=O)c1)c1ccccc1 | 88.15
CN(C)CC1(O)CCN(C(=O)c2cnc(CN3CCCC3)s2)C1 (stereo not drawn) | -12.27

SMILES | Percent Effect [%]
COc1ccc(CN(C)c2nccc(-c3cn(C)nc3C)n2)cc1 | -45.72
CCN1C(=O)C2(CCCCC2)NC1c1cc(C#N)n(C)c1C (stereo not drawn) | 8.458
COc1ccccc1N1CCN(C(=O)CCCS(N)(=O)=O)C(C)C1 (stereo not drawn) | -9.849
N#Cc1ccc(CN2CCCC3(Cc4ccccc4CNC3=O)C2)cc1 (stereo not drawn) | 129.6
Cc1c(C2CCCN(C(=O)c3ccncc3)C2)n2c(nc1=O)CCC2.Cl (stereo not drawn) | 99.59
CC(C)Nc1cc(-c2c[nH]nc2C2CCN(C(=O)C3CCC3)C2)ccn1 (stereo not drawn) | 269
COc1ccc(CNC(=O)NC2CCC(O)CC2)c(C(F)(F)F)c1 (stereo not drawn) | 20.35
CCN1C(=O)CC[C@@H]2[C@H]1CCN2C(=O)Cc1cccc(OC)c1 | -2.508
CCCN(CC1COc2ccccc2O1)C(=O)c1ncoc1CC (stereo not drawn) | -65.56
CC(C)N1CCC(C(=O)N[C@H](C(=O)O)c2cccc(F)c2F)CC1 | 23.96
Cc1cc(F)ccc1OC1(C(=O)O)CCN(Cc2nccn2C)CC1 | -12.18
CC(C)(CNC(=O)Nc1nccs1)N1CCOCC1 | -4.16
Cc1cc(C(=O)O)ccc1NS(=O)(=O)c1c(C)nn(C(C)C)c1C | -9.87
COc1ccccc1S(=O)(=O)N1CCN(C)[C@@H]2CS(=O)(=O)C[C@@H]21 | -4.767
COc1ccc2nnc(CCCC(=O)Nc3nc4c(s3)CCC4)n2n1 | 114
COCc1ncn2c1CN(C(=O)c1ccc[nH]1)CC2 | 111
CC(C)(C)OC(=O)NC1(c2noc(-c3ccco3)n2)CCC1 | -13.08
Cc1cc(C)nc(CN(C)C(=O)C(c2cccnc2)N2CCCC2)c1 (stereo not drawn) | 24.45
CCOC(C)c1noc(CN2CCN(Cc3cccc(F)c3)CC2)n1 (stereo not drawn) | -0.1841
Cc1nccc(N2CCCC2CCNS(C)(=O)=O)n1 (stereo not drawn) | 105.7
c1ccc2oc(CCCN3CCCCC3Cn3cncn3)nc2c1 (stereo not drawn) | 92.19
COCc1nc2c(o1)CN(C(=O)NCc1ccccc1)C2 | 27.3
O=C(Nc1cc(C(F)(F)F)ccc1Cl)c1ccc(N2CCOCC2)nn1 | -2.027
COCC(=O)N1CCC2(COCc3cnc(-c4ccccc4)nc32)C1 (stereo not drawn) | -5.335
CN1CC2(CCN(C(=O)c3coc4c3C(=O)CCC4)C2)OC1=O (stereo not drawn) | -2.236
O=C(c1ccsc1)N1C[C@@H](CN2CCCC2)[C@@H](CO)C1 | 20.63

SMILES | Percent Effect [%]
CC(C)Cc1nc(OCC(N)=O)c(C#N)c2c1CCC2 | 34.66
CC(O)CN1CCN(C(=O)c2ccc(CN(C)C)cc2)CC1 (stereo not drawn) | 105.8
Cc1ncsc1C(=O)NC1CCN(Cc2cccnc2)CC1 | 3.367
CO[C@H]1CCN(C(=O)c2ccc3[nH]nnc3c2)C[C@@]12CCCO2 | 102.9
CCN1CCc2cc(-c3cncn3CCNC3CCS(=O)(=O)C3)ccc21.Cl (stereo not drawn) | 103
Cc1ccc(CNC(=O)c2cc(CN3CCC(O)CC3)on2)s1 | -1.351
COCC(=O)N1CCC2(CCC2NS(=O)(=O)c2ccccc2)CC1 (stereo not drawn) | 2.757
O=C(N1CC(c2cccnc2)C1)C1(c2ccc(F)cc2)CCOCC1 | 1.587
CC(C)(C)C(=O)NCCC1CN(Cc2ccccc2F)CCO1 (stereo not drawn) | -7.627
CC(C)Cc1cc(NC(=O)c2ccccn2)n(C)n1 | 95.28
O=c1c2ccc(Cl)cc2ncn1CCCN1CCCCC1CO (stereo not drawn) | 62.54
Cn1cc(C(=O)N2CCC(c3ncc[nH]3)CC2)cn1 | 106
CC(C)n1cc(CN2CCCN(C(=O)CN3CCCC3=O)CC2)cn1 | 122.9
Cc1ncsc1C(=O)NCCOc1ncc(Cl)cc1Cl | 21.09
CCN(CCn1cccn1)Cc1nc(-c2ccc(C)o2)oc1C | 17.65
CN(C)[C@@H]1CCN(c2ncc(F)cn2)[C@H]1Cc1ccncc1.O=C(O)C(F)(F)F.O=C(O)C(F)(F)F | 2.593
Cc1ocnc1C(=O)N1CCCN(Cc2cscn2)CC1 | 126.9
Fc1cnc(N2C[C@@H]3COC[C@]3(COc3ccccn3)C2)nc1.O=C(O)C(F)(F)F.O=C(O)C(F)(F)F | 104.4
CN(C)C(=O)c1cccc(NC(=O)CN2CCCCC2C2OCCO2)c1 (stereo not drawn) | -9.797
COc1ncc(C)cc1NC(=O)CCc1ccccn1 | -10.54
Cc1csc(C2CCCCN2C(=O)CCn2cncn2)n1 (stereo not drawn) | 8.818
Cc1nc(C)c(CN2CCOC(CN(C)c3cccnn3)C2)s1 (stereo not drawn) | -0.1768
O=C(Nc1nc[nH]n1)c1cc(-c2ccc(F)cc2)n[nH]1 | 175.6
CC(C)N1CCN(C(=O)C(C)n2cncn2)CC1 (stereo not drawn) | 90.2
CC(C)c1nccn1CCCNC(=O)c1ccc(-c2cnn(C)c2)nc1 | 3.735
